Results on seven molecules are retold here after PubChem BioAssay (EPA / NIEHS).

SMILES strings stand for the structures. Inconclusive results are not listed. Activity calls are given as the source filed them. Rule for the calls, unless noted: active = hit-call score of the fitted dose curve at least 0.9, where 1 is the maximum; inactive = score below 0.9.

Assay [1] is described as follows: ACEA_ER_80hr: ACEA Biosciences xCELLigence Real-Time Cell Analysis on Estrogen Receptor Agonism for Proliferation (AID 2282667; active = hit-call score of the fitted dose curve at least 0.9, where 1 is the maximum). As to conditions: T47D proliferation, impedance (xCELLigence), 80 h. In a few lines:
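Impedance readout (RT-CES) of T47D proliferation at 80 h post-dose; gain of signal vs DMSO baseline. Compounds: 8 conc, 1:4 serial, top 100 uM final, ≤0.5% DMSO; biological duplicate.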

Assay [2] in a line: ATG_CRE_CIS: Attagene CIS-FACTORIAL HepG2 Assay for human cAMP Responsive Element (CRE) binding protein 3 (AID 2282926). As to conditions: HepG2 CRE cis-reporter, Attagene multiplexed mRNA; actives raise or lower the signal. In outline:
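Endogenous CRE-binding activity in HepG2 is reported through a cis-regulated transfected reporter. Following a day of exposure, mRNA levels are determined by reverse transcription PCR and fluorescent fragment analysis; fits run in both directions versus DMSO.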

Assay [3] has as its target CCAAT/enhancer-binding protein beta (Homo sapiens) (UniProt P17676). Nature of the assay: ATG_C_EBP_CIS: Attagene CIS-FACTORIAL HepG2 Assay for human CCAAT/Enhancer Binding Protein (C/EBP) beta (AID 2282927). As to conditions: HepG2 Attagene cis-factorial transcription factor reporter; actives raise or lower the signal. In a few lines: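 Changes in reporter mRNA, rather than exogenous chimeric receptor activity, reflect native C/EBP signalling in transfected HepG2 cells dosed for 24 h; transcripts are detected by RT-PCR and capillary electrophoresis.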

Assay [4] is described as follows: ATG_CMV_CIS: Attagene CIS-FACTORIAL HepG2 Assay for human CMV (Internal Marker) (AID 2282928).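 Note: endpoint acts as a background internal control marker rather than a target.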 Particulars: HepG2 CMV promoter reporter, transcription factor profiling; actives raise or lower the signal. In a few lines:
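After transient transfection of HepG2 with reporter transcription units driven by cis-regulatory promoters, cells receive test chemical for 24 h. Labeled reporter amplicons, digested with HpaI, are sized and quantified by capillary electrophoresis against DMSO.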

Assay [5] is described as follows: ATG_DR4_LXR_CIS: Attagene CIS-FACTORIAL HepG2 Assay for human Liver X Receptor (LXR), DR4 submotif (AID 2282929). As to conditions: HepG2 Attagene DR4 cis-reporter, mRNA transcription; actives raise or lower the signal. In a few lines: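 The endpoint is DR4-element-driven reporter transcripts after 24 h chemical exposure of transfected HepG2 cells. These were measured via RT-PCR and capillary electrophoresis, and gain or loss of signal was fitted relative to DMSO controls.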

For assay [6], the target named is Aryl hydrocarbon receptor (Homo sapiens) (UniProt P35869). Kind of assay: ATG_Ahr_CIS: Attagene CIS-FACTORIAL HepG2 Assay for human Aryl Hydrocarbon Receptor (Ahr) (AID 2282930). As to conditions: HepG2 AhR cis-factorial reporter transcription; actives raise or lower the signal. In a few lines: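 HepG2, transient MRTU (cis) transfection, 24 h exposure. RNA → cDNA → PCR → 6-FAM primer extension → HpaI 2 h 37 C → CE. Fit: bidirectional, DMSO baseline.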
Aryl hydrocarbon receptor (Homo sapiens), sequence (P35869 whole entry, looked up): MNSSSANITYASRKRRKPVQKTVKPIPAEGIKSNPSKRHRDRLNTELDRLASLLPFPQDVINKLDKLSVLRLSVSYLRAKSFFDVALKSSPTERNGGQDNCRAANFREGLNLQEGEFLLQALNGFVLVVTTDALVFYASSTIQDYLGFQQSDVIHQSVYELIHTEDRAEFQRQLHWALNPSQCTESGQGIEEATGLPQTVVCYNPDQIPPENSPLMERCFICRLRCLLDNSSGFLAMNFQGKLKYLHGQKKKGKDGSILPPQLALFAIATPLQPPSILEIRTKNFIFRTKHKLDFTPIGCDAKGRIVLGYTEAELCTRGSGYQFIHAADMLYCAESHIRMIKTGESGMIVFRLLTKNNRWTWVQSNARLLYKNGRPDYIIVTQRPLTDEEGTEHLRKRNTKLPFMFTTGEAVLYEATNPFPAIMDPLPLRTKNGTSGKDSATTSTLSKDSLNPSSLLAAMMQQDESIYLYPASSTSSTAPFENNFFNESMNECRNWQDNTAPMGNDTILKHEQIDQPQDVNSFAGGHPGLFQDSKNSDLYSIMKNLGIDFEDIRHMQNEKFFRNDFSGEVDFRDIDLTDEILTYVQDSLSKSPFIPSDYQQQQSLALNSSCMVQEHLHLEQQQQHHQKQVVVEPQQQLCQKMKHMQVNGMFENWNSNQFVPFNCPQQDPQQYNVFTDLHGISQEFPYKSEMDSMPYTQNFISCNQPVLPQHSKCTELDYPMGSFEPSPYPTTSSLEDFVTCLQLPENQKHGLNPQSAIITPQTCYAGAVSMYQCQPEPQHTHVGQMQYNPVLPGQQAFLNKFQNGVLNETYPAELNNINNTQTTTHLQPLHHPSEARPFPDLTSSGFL

Assay [7] is described as follows: ATG_AP_1_CIS: Attagene CIS-FACTORIAL HepG2 Assay for human Activator Protein 1 (AP-1) (AID 2282931). As to conditions: HepG2 Attagene cis-factorial AP-1 reporter mRNA; actives raise or lower the signal. In outline: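 Readout is reporter transcript level from endogenous transcription factor activity, quantified by RT-PCR with fluorescent primer extension and capillary electrophoresis. Transiently transfected HepG2 cells, 24 h exposure. Curves fitted both directions versus DMSO.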

A short description of assay [8]: ATG_AP_2_CIS: Attagene CIS-FACTORIAL HepG2 Assay for human Activator Protein 2 (AP-2) (AID 2282932). As to conditions: HepG2 AP-2 cis-reporter, Attagene transcription factor profiling; actives raise or lower the signal. In a few lines:
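Step one: transient transfection of HepG2 with reporter transcription units. Step two: 24 h chemical exposure. Step three: RNA extraction, RT-PCR, labelled fragment analysis by capillary electrophoresis; DMSO serves as baseline.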

Assay [9] in a line: ATG_BRE_CIS: Attagene CIS-FACTORIAL HepG2 Assay for human Bone Morphogenetic Protein (BMP) Response Element (BRE) (AID 2282933). As to conditions: HepG2 BMP response element reporter, Attagene transcription factor profiling; actives raise or lower the signal. In outline: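 HepG2 cells transiently transfected with multiplexed cis-element reporter units were dosed with chemical for 24 h. Reporter mRNA was measured by RT-PCR with fluorescent labelling, HpaI digestion and capillary electrophoresis; bidirectional fitting relative to DMSO.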

Assay [10] deals with Retinoic acid receptor alpha (Homo sapiens) (UniProt P10276). Kind of assay: ATG_DR5_RAR_CIS: Attagene CIS-FACTORIAL HepG2 Assay for human Retinoic Acid Receptor Alpha (RARE), DR5 submotif (AID 2282934).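 For AC50: reporter responds to endogenous RAR alpha beta and gamma in HepG2 not RARA alone.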 As to conditions: HepG2 Attagene cis-factorial RARE DR5 reporter, mRNA; actives raise or lower the signal. In outline:
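HepG2, transient cis-reporter transfection, 24 h exposure. mRNA readout: RT-PCR, FAM label, HpaI cut, capillary electrophoresis. DMSO baseline, gain/loss fitting.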

In assay [11] the target is Transcription factor E2F1 (Homo sapiens) (UniProt Q01094). Kind of assay: ATG_E2F_CIS: Attagene CIS-FACTORIAL HepG2 Assay for human E2F Transcription Factor 1 (AID 2282935). As to conditions: HepG2 Attagene cis-reporter, E2F reporter RNA transcripts; actives raise or lower the signal. In outline: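 Total RNA from 24 h-treated, reporter-transfected HepG2 cells undergoes DNase I treatment, oligo(dT) reverse transcription, PCR and 6-FAM primer extension before capillary electrophoresis.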
Transcription factor E2F1 (Homo sapiens), sequence (Q01094 whole entry, looked up): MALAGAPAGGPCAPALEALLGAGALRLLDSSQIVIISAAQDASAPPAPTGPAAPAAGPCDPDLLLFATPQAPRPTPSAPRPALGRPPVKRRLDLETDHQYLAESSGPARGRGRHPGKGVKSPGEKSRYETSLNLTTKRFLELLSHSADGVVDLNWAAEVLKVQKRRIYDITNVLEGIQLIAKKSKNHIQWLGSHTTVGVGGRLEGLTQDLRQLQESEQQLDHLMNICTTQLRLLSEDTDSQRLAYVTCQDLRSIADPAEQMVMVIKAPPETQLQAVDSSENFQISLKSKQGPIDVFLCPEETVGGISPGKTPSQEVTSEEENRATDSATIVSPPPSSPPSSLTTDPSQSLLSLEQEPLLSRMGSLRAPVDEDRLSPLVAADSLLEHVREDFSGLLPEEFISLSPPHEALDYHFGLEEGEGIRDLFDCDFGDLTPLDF

Assay [12] in a line: ATG_E_Box_CIS: Attagene CIS-FACTORIAL HepG2 Assay for human Enhancer Box (E-box) (AID 2282936). Particulars: HepG2 E-box cis-reporter transcription, actives raise or lower the signal. In a few lines: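 DMSO served as negative control and baseline for bidirectional fitting. Human hepatoma HepG2 cells, transiently transfected with cis-reporter constructs, were dosed 24 h; reporter mRNA read by RT-PCR and capillary electrophoresis.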

Assay [13] in a line: ATG_M_61_CIS: Attagene CIS-FACTORIAL HepG2 Assay for M61 Transcription Factor (Internal Marker) (AID 2282937). Particulars: HepG2 Attagene CIS-FACTORIAL M61 internal marker reporter; actives raise or lower the signal. In outline: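 Readout is reporter mRNA by RT-PCR, fluorescent primer extension and capillary electrophoresis, with gain or loss fitted relative to DMSO. Transfected HepG2 cells carrying endogenous-TF-driven cis reporters were exposed to chemicals for 24 hours.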

Assay [14] is described as follows: ATG_EGR_CIS: Attagene CIS-FACTORIAL HepG2 Assay for human Early Growth Response 1 (EGR1) (AID 2282938). As to conditions: HepG2 Attagene CIS-FACTORIAL EGR reporter mRNA; actives raise or lower the signal. In outline: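 After 24 h compound exposure, RNA from reporter-transfected HepG2 cells was reverse-transcribed, PCR-amplified, fluorescently labelled and resolved by capillary electrophoresis. EGR1 reporter transcript changes, up or down, were fitted against DMSO, reflecting endogenous transcription-factor activity.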

A short description of assay [15]: ATG_M_19_CIS: Attagene CIS-FACTORIAL HepG2 Assay for M19 Transcription Factor (Internal Marker) (AID 2282939). Particulars: HepG2 Attagene CIS-FACTORIAL M19 internal marker reporter; actives raise or lower the signal. In a few lines:
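HepG2 cells transiently transfected with cis-regulated multiple reporter transcription units were dosed for 24 h; reporter mRNA was quantified by RT-PCR, 6-FAM primer-extension labelling, HpaI digestion and capillary electrophoresis, with bidirectional fitting against DMSO baseline.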

The nature of assay [16]: ATG_ERE_CIS: Attagene CIS-FACTORIAL HepG2 Assay for Estrogen Response Element (ERE) (AID 2282940). As to conditions: HepG2 ERE cis-reporter, Attagene RNA transcript; actives raise or lower the signal. In outline: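 HepG2 cells transiently transfected with cis-promoter-driven multiplexed reporter transcription units report endogenous TF activity. After 24 h compound exposure, reporter mRNA is quantified by RT-PCR with capillary electrophoresis fluorescence; bidirectional fitting versus DMSO baseline.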

Assay [17] in a line: ATG_Ets_CIS: Attagene CIS-FACTORIAL HepG2 Assay for human Erythroblast Transformation Specific (ETS) (AID 2282941). Particulars: HepG2 ETS cis-reporter transcription, actives raise or lower the signal. In a few lines: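 Human HepG2 hepatoma cells were transiently transfected with promoter-driven reporter constructs and treated for 24 hours. Reporter transcripts were quantified by RT-PCR with fluorescent primer extension; bidirectional curve fitting used DMSO as reference.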

The target of assay [18] is Hepatocyte nuclear factor 3-beta (Homo sapiens) (UniProt Q9Y261). Kind of assay: ATG_FoxA2_CIS: Attagene CIS-FACTORIAL HepG2 Assay for human Forkhead box A2 (FOXA2) (AID 2282942). As to conditions: HepG2 cis-reporter transcription factor activity, 24 h; actives raise or lower the signal. In a few lines: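 Endogenous transcription factor activity is captured via cis-element-driven reporter transcripts in transfected HepG2. Total RNA taken at 24 h post-dosing; labelled RT-PCR products resolved by capillary electrophoresis. Gain or loss fitted versus DMSO.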
Hepatocyte nuclear factor 3-beta (Homo sapiens), sequence (Q9Y261 whole entry, looked up): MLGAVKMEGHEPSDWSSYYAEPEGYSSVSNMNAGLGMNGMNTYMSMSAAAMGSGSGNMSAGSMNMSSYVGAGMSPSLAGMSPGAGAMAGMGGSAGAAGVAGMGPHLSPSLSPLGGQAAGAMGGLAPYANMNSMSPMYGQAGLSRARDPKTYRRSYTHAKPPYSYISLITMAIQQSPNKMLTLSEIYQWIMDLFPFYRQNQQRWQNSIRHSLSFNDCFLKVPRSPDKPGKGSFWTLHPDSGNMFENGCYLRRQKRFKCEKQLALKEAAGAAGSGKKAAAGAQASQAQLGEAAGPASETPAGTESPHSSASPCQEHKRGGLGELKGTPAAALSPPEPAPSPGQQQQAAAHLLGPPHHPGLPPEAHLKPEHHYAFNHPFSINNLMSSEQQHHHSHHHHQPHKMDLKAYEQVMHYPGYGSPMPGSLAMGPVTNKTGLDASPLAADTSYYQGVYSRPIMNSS

Assay [19] is described as follows: ATG_FoxO_CIS: Attagene CIS-FACTORIAL HepG2 Assay for human Forkhead box O (FoxO) (AID 2282943). Particulars: HepG2 Attagene cis-reporter, FoxO element, mRNA; actives raise or lower the signal. In outline:
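Human hepatoma HepG2 cells carry transiently introduced reporter transcription units controlled by cis promoter elements. Chemical treatment lasted 24 h, and mRNA signal was compared with DMSO.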

Assay [20] in a line: ATG_GATA_CIS: Attagene CIS-FACTORIAL HepG2 Assay for human GATA Binding Protein (AID 2282944). As to conditions: HepG2 GATA cis-element reporter, Attagene multiplex mRNA; actives raise or lower the signal. In a few lines:
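HepG2 cells transiently transfected with multiplexed cis-element reporter units reflecting endogenous transcription factor activity; reporter mRNA measured after 24 h dosing by RT-PCR, 6-FAM labeling, HpaI digestion and capillary electrophoresis. Bidirectional fitting versus DMSO baseline.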

CCAAT/enhancer-binding protein beta (Homo sapiens), sequence (P17676 whole entry, looked up): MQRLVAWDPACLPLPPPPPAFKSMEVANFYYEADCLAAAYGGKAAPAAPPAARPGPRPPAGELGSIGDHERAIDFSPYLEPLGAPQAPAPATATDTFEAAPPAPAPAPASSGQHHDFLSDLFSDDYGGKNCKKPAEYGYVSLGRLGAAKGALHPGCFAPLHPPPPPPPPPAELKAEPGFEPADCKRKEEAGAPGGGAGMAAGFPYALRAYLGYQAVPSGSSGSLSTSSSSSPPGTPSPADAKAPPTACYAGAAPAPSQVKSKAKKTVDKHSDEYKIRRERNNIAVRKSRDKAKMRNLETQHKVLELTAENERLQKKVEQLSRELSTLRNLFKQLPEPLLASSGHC
Retinoic acid receptor alpha (Homo sapiens), sequence (P10276 whole entry, looked up): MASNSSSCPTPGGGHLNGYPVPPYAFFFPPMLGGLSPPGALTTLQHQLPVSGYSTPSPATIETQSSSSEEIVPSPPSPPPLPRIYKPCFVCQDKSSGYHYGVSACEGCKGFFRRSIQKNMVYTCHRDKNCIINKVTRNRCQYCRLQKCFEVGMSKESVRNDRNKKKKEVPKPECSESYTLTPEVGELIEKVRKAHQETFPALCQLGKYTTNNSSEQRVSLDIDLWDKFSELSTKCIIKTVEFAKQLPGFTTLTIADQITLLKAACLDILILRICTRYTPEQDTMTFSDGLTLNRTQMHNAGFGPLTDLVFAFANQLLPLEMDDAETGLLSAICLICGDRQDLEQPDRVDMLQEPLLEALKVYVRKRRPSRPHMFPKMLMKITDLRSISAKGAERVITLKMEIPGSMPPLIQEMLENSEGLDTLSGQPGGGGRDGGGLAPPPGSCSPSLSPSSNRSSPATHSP

`CCn1c2ccccc2c2ccccc21`: the outcome in assay [1], in assay [2], in assay [3], in assay [5], in assay [6] and in assay [8] was inactive. The outcome in [11], in assay [12], in assay [13], in [14], in assay [15] and in [16] was inactive. Besides, the molecule was called inactive in assay [17], in assay [18], in assay [19] and in assay [20]. Moreover, the half-maximal activity concentration (AC50) is 57.4 µM (active) in [4], 164 µM (active) in assay [7], 159 µM (active) in [9] and 25.8 µM (active) in assay [10].

For the molecule `OCC(O)CC(F)(F)C(F)(F)C(F)(F)C(F)(F)F` (stereo not given), the molecule was called inactive in [1], in assay [2], in assay [3], in assay [4], in assay [5] and in assay [6]. Further, the molecule was called inactive in assay [7], in [8], in assay [9], in assay [10], in assay [11] and in assay [12]. Also, the call in assay [13], in assay [14], in assay [15], in [16], in [17] and in [18] was inactive. Further, the outcome in [19] and in [20] was inactive.

With `Brc1ccccn1`, the outcome in assay [1], in assay [2], in assay [3], in [4], in assay [5] and in assay [6] was inactive. For the same molecule, the outcome in [7], in assay [8], in assay [9], in [10], in assay [11] and in assay [12] was inactive. Also, the molecule was classed as inactive in assay [13], in assay [14], in assay [15], in [16], in assay [17] and in [18]. The result in assay [19] and in assay [20] was inactive.

On to `Brc1nc2ccccc2s1`, for which the AC50 is 0.0408 µM (active) in assay [1]; 100 µM (active) in [5]; 2.56 µM (active) in [6]; 65.1 µM (active) in [7]; 100 µM (active) in [12]. For the same molecule, the result in [2], in [3], in assay [4], in assay [8], in [9] and in [10] was inactive. Also, the molecule was called inactive in assay [11], in assay [13], in [14], in assay [15], in [16] and in [17]. Also, the call in assay [18], in assay [19] and in assay [20] was inactive.

As for `Nc1cccnc1N`, the call in assay [1], in assay [2], in [3], in [4], in assay [8] and in [9] was inactive. Also, the outcome in assay [11], in assay [12], in [13], in assay [14], in assay [15] and in [16] was inactive. The molecule was classed as inactive in assay [17], in assay [18], in [19] and in [20]. Moreover, the AC50 was 53.5 µM (active) in [5], 27.4 µM (active) in assay [6], 16.7 µM (active) in assay [7] and 65.8 µM (active) in [10].

With `O=S(=O)(O)CCC(F)(F)C(F)(F)C(F)(F)C(F)(F)C(F)(F)C(F)(F)C(F)(F)C(F)(F)F`, the molecule was classed as inactive in assay [1], in assay [2], in [3], in [4], in assay [5] and in assay [6]. In addition, the molecule was called inactive in assay [7], in assay [8], in [9], in assay [10], in assay [11] and in assay [12]. Besides, the outcome in [13], in assay [14], in [15], in [16], in assay [17] and in [18] was inactive. Also, the result in assay [19] and in [20] was inactive.

In the case of `CN1CN(C)CN(C)C1`, the call in assay [1], in assay [2], in assay [3], in assay [4], in assay [6] and in assay [7] was inactive. The molecule was classed as inactive in assay [8], in assay [9], in assay [10], in [11], in assay [12] and in assay [13]. For the same molecule, the outcome in assay [14], in assay [15], in [16], in [17], in assay [18] and in [19] was inactive. In [20], the outcome was inactive. In assay [5], the concentration at half-maximal activity (AC50) was 135 µM (active).

In general, AC50 refers to the concentration at which the activity in the assay is half-maximal.
